Assay results: PubChem BioAssay AID1159580 (chemical genetic matrix, 2015)
Values joined by “and” are separate entries in the source; they are usually repeats but may differ in a detail not shown here. Equal entries are not always repeated. About 2,000 (36%) of roughly 5,500 compounds were called active. Not shown: some 18% with an inconclusive outcome. No stated cut-off is given here; in the data, active means normalized growth mostly below about 0.91 (no sharp cut-off); inconclusive means no clear call, values can overlap the other calls; inactive means mostly above about 0.92. The list shows a part of the results.

Assay: chemical genetic growth profiling, strain panel (AID 1159580);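 further: tested at 20 µM; growth read once vehicle control cultures reached saturation at 30 °C; 1 = growth at the plate median or of vehicle wells; lower values mean less growth of the strain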
Conditions: S. cerevisiae deletion strains, growth OD

Measured: normalized growth

COc1ccc2c(c1)[nH]c1c(C)nccc12
inactive: locus YAL013W, strain DEP1, hits give low values 1.02 | locus YAL021C, strain ccr4, hits give low values 0.978 | locus YAL026C, strain drs2, hits give low values 1 | locus YAL030W, strain snc1, hits give low values 1 | locus YBL061C, strain skt5, hits give low values 0.993 | locus YBR009C, strain hhf1, hits give low values 0.992 | locus YBR021W, strain FUR4, hits give low values 1.03 | locus YBR023C, strain chs3, hits give low values 1 | locus YBR171W, strain sec66, hits give low values 0.987 | locus YBR229C, strain ROT2, hits give low values 1.02 | locus YBR231C, strain swc5, hits give low values 0.994 | locus YBR279W, strain paf1, hits give low values 0.991 | locus YCL011C, strain gbp2, hits give low values 1.01 | locus YCL016C, strain dcc1, hits give low values 1 | locus YCL029C, strain bik1, hits give low values 0.968 | locus YCL061C, strain MRC1, hits give low values 0.994 | locus YCL069W, strain vba3, hits give low values 0.995 | locus YCR088W, strain abp1, hits give low values 1 | locus YDL005C, strain med2, hits give low values 0.994 | locus YDL035C, strain GPR1, hits give low values 0.998 | locus YDL040C, strain nat1, hits give low values 0.995 | locus YDL074C, strain BRE1, hits give low values 1.03 | locus YDL101C, strain DUN1, hits give low values 1.01 | locus YDL134C, strain PPH21, hits give low values 1.02 | locus YDL185W, strain tfp1, hits give low values 0.968 | locus YDL192W, strain arf1, hits give low values 0.979 | locus YDR001C, strain nth1, hits give low values 0.991 | locus YDR069C, strain doa4, hits give low values 0.997 | locus YDR101C, strain arx1, hits give low values 0.987 | locus YDR137W, strain rgp1, hits give low values 1.01 | locus YDR150W, strain NUM1, hits give low values 0.978 | locus YDR159W, strain sac3, hits give low values 1.01 | locus YDR162C, strain NBP2, hits give low values 1.02 | locus YDR195W, strain ref2 1.01 | locus YDR297W, strain sur2, hits give low values 0.999 | locus YDR318W, strain mcm21, hits give low values 0.986 | locus YDR334W, strain swr1, hits give low values 0.991 | locus YDR335W, strain msn5, hits give low values 0.994 | locus YDR388W, hits give low values 0.98 | locus YDR392W, strain spt3, hits give low values 0.991 | locus YDR502C, strain sam2, hits give low values 0.995 | locus YEL003W, strain gim4, hits give low values 0.988 | locus YEL037C, strain rad23, hits give low values 0.991 | locus YEL061C, strain CIN8 (second series), hits give low values 0.99 | locus YEL061C, strain CIN8, hits give low values 1.01 | locus YER015W, strain faa2, hits give low values 0.988 | locus YER016W, strain bim1, hits give low values 0.997 | locus YER110C, hits give low values 0.969 | locus YER111C, strain swi4, hits give low values 0.998 | locus YER155C, strain BEM2 (second series), hits give low values 0.95 | locus YER155C, strain BEM2, hits give low values 1.01 | locus YER167W, strain BCK2, hits give low values 1 | locus YFR010W, strain ubp6, hits give low values 0.982 | locus YGL078C, strain dbp3, hits give low values 0.972 | locus YGL086W, strain mad1, hits give low values 0.981 | locus YGL167C, strain pmr1, hits give low values 0.991 | locus YGL173C, strain kem1, hits give low values 0.999 | locus YGL227W, strain vid30, hits give low values 0.984 | locus YGL240W, strain doc1, hits give low values 0.989 | locus YGL248W, strain PDE1, hits give low values 1.02 | locus YGL253W, strain hxk2, hits give low values 0.995 | locus YGR078C, strain PAC10, hits give low values 1.03 | locus YGR135W, strain pre9, hits give low values 0.981 | locus YGR229C, strain SMI1, hits give low values 1.07 | locus YGR252W, strain gcn5, hits give low values 0.931 | locus YHR013C, strain ard1, hits give low values 1.01 | locus YHR027C, strain rpn1, hits give low values 0.991 | locus YHR030C, strain SLT2, hits give low values 1.01 and 1.02 | locus YHR079C, strain IRE1 (second series), hits give low values 0.988 | locus YHR079C, strain IRE1, hits give low values 1.03 | locus YHR094C, strain hxt1, hits give low values 0.963 | locus YHR129C, strain ARP1, hits give low values 1.01 | locus YHR142W, strain chs7, hits give low values 1.01 | locus YHR200W, strain rpn10, hits give low values 0.97 | locus YIL066C, strain RNR3, hits give low values 1.02 | locus YIL073C, strain SPO22, hits give low values 0.887 | locus YIL125W, strain kgd1, hits give low values 0.986 | locus YIR030C, strain dcg1, hits give low values 0.994 | locus YJL092W, strain hpr5, hits give low values 0.996 | locus YJL095W, strain BCK1 (second series), hits give low values 1 | locus YJL095W, strain BCK1, hits give low values 1.07 and 1.01 | locus YJL115W, strain asf1, hits give low values 0.979 | locus YJL129C, strain trk1, hits give low values 0.987 | locus YJL134W, strain LCB3, hits give low values 1.01 | locus YJL154C, strain vps35, hits give low values 1 | locus YJL164C, strain tpk1, hits give low values 0.997 | locus YJL166W, strain qcr8, hits give low values 0.991 | locus YJL168C, strain set2, hits give low values 0.996 | locus YJL187C, strain SWE1 (second series), hits give low values 1.01 | locus YJR043C, strain POL32, hits give low values 0.989 | locus YJR066W, strain TOR1, hits give low values 0.972
